The list is not random: actives were taken first. Their share in the collection is about 8.6%.
Marburg entry: inhibitors of Marburg virus binding or entry into cells; Marburg virus pseudotype entry/binding inhibition, cell-based; Potency, µM (titrated, usually from 49.2 µM), without a hit: top-dose activity change, negative = inhibition, usual class: inhibitors; 6.5% of 18,000 active
LASV entry inh: Lassa virus entry inhibition | Lassa virus pseudotyped entry inhibition, cell-based qHTS | Potency, µM (titrated, usually from 49.2 µM), inactives show at the top dose activity change, negative = inhibition, actives largely listed as inhibitors | 4.1% of 18,000 active | AID 720533
* = called active by the depositor; ? = inconclusive; · = no result given; ! = repeats disagree; [ ] = remark or other dose. Calls come from the whole dose curve; tested in HEK293 cells. % is set by controls: 0 for no effect and ±100 for the full control effect; potency is the fitted concentration of half-maximal effect.

SMILES	Marburg entry	LASV entry inh
CN(C)CCCn1cc(C2=C(c3c[nH]c4ccccc34)C(=O)NC2=O)c2ccccc21	7.08µM*	?
Cc1ccc([S+](=O)([O-])N[C@@H]2COC(=O)CC=C[C@H](C)COC(=O)N[C@@H](C)C(=O)CC=C[C@H]2C)cc1	11.3%[8.59 µM]	-27.3%[8.59 µM]
CCN1C(=O)[C@H]2[C@H]3C(=CC[C@@H]2C1=O)C1(OCCCO1)[C@@H]1O[C@H]1[C@H]3O	68.1%[8.59 µM]	7.5%[8.59 µM]
CC(C)[C@H](NC(=O)OCc1ccccc1)C(=O)N[C@H](C=O)Cc1ccccc1	?	-5.2%
COc1cc(N)c(Cl)cc1C(=O)OCCN1CCCCC1	-16.6%	4.9%
CC(=O)OC[C@H]1O[C@@H](ON=C(C)CCN2CCCCc3nc(C)c(C)cc32)[C@H](OC(C)=O)[C@@H](OC(C)=O)[C@H]1OC(C)=O	1.0%[8.59 µM]	-10.3%[8.59 µM]
COc1ccccc1-c1nccc(NCc2cccc(C)c2)n1	12.6µM*	-19.1%
CC=C(C)C(=O)O[C@H]1C(C)=C2[C@@H]3OC(=O)[C@@](C)(O)[C@@]3(O)[C@@H](OC(=O)CCC)C[C@](C)(OC(C)=O)[C@@H]2[C@@H]1OC(=O)CCCCCCC	39.8µM*	39.8µM*
C[C@H]1CC[C@H]2C(=O)N(Cc3ccc(Cl)cc3)C[C@H](O)CN2[C@H]1c1ccc(Br)cc1	-2.2%[8.59 µM]	10.1%[8.59 µM]
CC[C@@H](C)[C@H](N)C(=O)O	3.6%	-3.4%
CC(C)OC(=O)Nc1ccc2nc(-c3cscn3)[nH]c2c1	-1.0%	28.2µM*
O=C1c2ccccc2C(=O)C1c1ccc(F)cc1	1.1%	-10.9%
CN[C@@H]1CCc2[nH]c3ccc(C(N)=O)cc3c2C1	7.8%	-12.3%
CN1CCN(C2=Nc3cc(Cl)ccc3Nc3ccccc32)CC1	10µM*	8.91µM*!
COC1=C[C@H](C(=O)N[C@H]2CCCC[C@H]2NC(C)=O)[C@@]2(C)Cc3ccccc3[C@@H]2CC1=O	-12.3%[8.59 µM]	24.3%[8.59 µM]
OCc1cc(C(O)CNCCCCCCOCCCCc2ccccc2)ccc1O (stereo unspecified)	15.8µM*	?
C=C(C)[C@]12C[C@@H](C)[C@@]34OC(Cc5ccccc5)(O[C@@H]1[C@@H]3C=C(COC(=O)Cc1cc(OC)c(O)cc1I)C[C@]1(O)C(=O)C(C)=C[C@@H]41)O2	14.1µM*	20µM*
CCC(=O)OC1(c2ccccc2)CCN(C)CC1	-15.3%[107 µM]	-5.9%[107 µM]
C[C@H]1C[C@@H](C)O[C@@]2(C1)C(=O)N(Cc1ccc(F)cc1)c1ccccc12	28.5%[8.59 µM]	16.1%[8.59 µM]
O=C(O)CCc1nc2ccccc2[nH]1	-4.0%	-11.0%
CC(C)(C)c1ccc(O[C@@H]2[C@H](O)CO[C@H]2C=CC#Cc2ccccc2)cc1	-15.8%[8.59 µM]	7.3%[8.59 µM]
COc1ccc(-c2[nH]ncc2CN2CCOc3c(cc(-c4cccc(OC)n4)cc3OC)C2)cc1	-3.4%	-11.8%
C[C@@]12C(=O)OC(=O)[C@]1(C)C1CCC2O1	4.47µM*	2.24µM*
CC(=O)OC[C@H]1O[C@H](CCON=C(C)CCN2CCCc3nc(C)c(C)cc32)C=C[C@H]1OC(C)=O	-28.1%[8.59 µM]	-19.5%[8.59 µM]
COc1ccc([C@]23Cc4cc(C#N)ccc4[C@H](O2)C2=C(CC4(CCCCC4)OC2=O)O3)cc1	1.2%[8.59 µM]	-23.3%[8.59 µM]
SMILES	Marburg entry	LASV entry inh
C[C@]12C[C@@](C)(C=C1C=Cc1ccc(C(F)(F)F)cc1)C(=O)C[C@H]2c1ccc(C(F)(F)F)cc1	48.4%[8.59 µM]	13.2%[8.59 µM]
COc1ccc2c(c1)CCc1cnc(-n3ncc(C(=O)NCCCN4CCOCC4)c3C)nc1-2	?	-6.8%
CC(C)(C)NCC(O)CSc1nc(-c2ccc(C(N)=O)s2)cs1 (stereo unspecified)	-24.2%	-8.5%
OC(CCN1CCCCC1)(c1ccccc1)C1CC2C=CC1C2 (stereo unspecified)	10µM*	22.4µM*!
Nc1nc2c(ncn2C2OC(COC(=O)c3ccccc3)C(OC(=O)c3ccccc3)C2OC(=O)c2ccccc2)c(=O)[nH]1 (stereo unspecified)	-28.0%	11.2µM*
CCN1C(=NCCCCO)N[C@@H](CCc2ccccc2)[C@H](C(=O)OC)[C@H]1C	9.2%[8.59 µM]	-7.6%[8.59 µM]
CCC(=O)OC1(C)C(=O)C=C2C=C(/C=C/COC)OC=C2C1=O (stereo unspecified)	-14.1%	0.1%
O=C1Nc2ccccc2C2(CCN(CCc3ccc(C(F)(F)F)cc3)CC2)O1	11.2µM*	?
OC[C@H]1O[C@H](c2ccccc2)C=C[C@H]1O	-7.8%[8.59 µM]	-16.1%[8.59 µM]
COc1ccc(S[C@@H]2C[C@@H](C(=O)Nc3ccc4nccnc4c3)N(C3Cc4ccccc4C3)C2)cc1	-6.2%	3.16µM*
C#CCNC(=O)[C@H]1C=C(OC)C(=O)C[C@H]2c3ccccc3C[C@]12C	8.0%[8.59 µM]	0.9%[8.59 µM]
O=S1(=O)c2ccc(Br)cc2-n2nncc2CN1Cc1ccc(C(F)(F)F)cc1	25.1%	20.0%
Cn1c2ccccc2c2c3c(c4c5ccccc5n(CCC#N)c4c21)CNC3=O	?	11.2µM*
